The campaign covered roughly 5,500 compounds. About 2,000 (36%) were called active. Another 18% or so got no clear call; they are omitted. Rule as the data show it: active = normalized growth mostly below about 0.91 (no sharp cut-off); inconclusive = no clear call, values can overlap the other calls; inactive = mostly above about 0.92. This is one part of the list.
Assay: chemical genetic growth profiling, strain panel (AID 1159580);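 also: tested at 20 µM; growth read once vehicle control cultures reached saturation at 30 °C; 1 = growth at the plate median or of vehicle wells; lower values mean less growth of the strain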
Conditions: S. cerevisiae deletion strains, growth OD

Measured: normalized growth

NCC(O)c1cc(O)c(O)cc1F (stereo unspecified)
inactive: locus YAL040C, strain CLN3, stronger effect = lower value 1 | locus YDR150W, strain NUM1, stronger effect = lower value 1.02 | locus YER002W, strain NOP16, stronger effect = lower value 1.01 | locus YJR075W, strain HOC1, stronger effect = lower value 1.03 | locus YNL128W, strain TEP1, stronger effect = lower value 1.03 | locus YNL153C, strain GIM3, stronger effect = lower value 1.01 | locus YNL175C, strain NOP13, stronger effect = lower value 0.978 | locus YNL197C, strain WHI3, stronger effect = lower value 0.994 | locus YNL224C, strain SQS1, stronger effect = lower value 1.01 | locus YOR083W, strain WHI5 (second series), stronger effect = lower value 1.04 | locus YPL241C, strain CIN2, stronger effect = lower value 1.01
